Most compounds without a hit are left out; they make up all but 5.7% or so of the library.
hcDAF12 agonist: H. contortus DAF-12 activation, primary screen | AID 652067 | HEK293 hcDAF-12 lit1-tk-luc reporter, luminescence; 0% DMSO, 100% Δ7-dafachronic acid | activation, % at 6.8 µM | 370,000 tested, 1.4% active;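 active = activation above the mean of all tested compounds plus 3 SD, cut at about 5.5% in these data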;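 also: 100% = response to 3 µM Δ7-dafachronic acid high control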
DAX1 inh-1: DAX1 (NR0B1) inhibition, primary screen. HEK293T StAR-luciferase reporter, SF-1/DAX-1 repression relief. inhibition, % at 6.8 µM. 370,000 tested, 1.1% active. AID 652010;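 active = inhibition above the mean over all tested compounds plus 3 SD, cut at about 3.6% in these data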;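 also: 0% = DAX-1 cells with DMSO and 100% = cells lacking DAX-1 with DMSO; higher inhibition means more luminescence from relief of DAX-1 repression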
AHR activator: human AHR activation; activation, % at 5 µM; P35869; 320,000 tested, 2.5% active; AHR-responsive luciferase reporter cells, luminescence; in the data active = activation above about 47%;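 also: 0% = vehicle wells and 100% = reference agonist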
Target sequence (P35869 whole entry, looked up): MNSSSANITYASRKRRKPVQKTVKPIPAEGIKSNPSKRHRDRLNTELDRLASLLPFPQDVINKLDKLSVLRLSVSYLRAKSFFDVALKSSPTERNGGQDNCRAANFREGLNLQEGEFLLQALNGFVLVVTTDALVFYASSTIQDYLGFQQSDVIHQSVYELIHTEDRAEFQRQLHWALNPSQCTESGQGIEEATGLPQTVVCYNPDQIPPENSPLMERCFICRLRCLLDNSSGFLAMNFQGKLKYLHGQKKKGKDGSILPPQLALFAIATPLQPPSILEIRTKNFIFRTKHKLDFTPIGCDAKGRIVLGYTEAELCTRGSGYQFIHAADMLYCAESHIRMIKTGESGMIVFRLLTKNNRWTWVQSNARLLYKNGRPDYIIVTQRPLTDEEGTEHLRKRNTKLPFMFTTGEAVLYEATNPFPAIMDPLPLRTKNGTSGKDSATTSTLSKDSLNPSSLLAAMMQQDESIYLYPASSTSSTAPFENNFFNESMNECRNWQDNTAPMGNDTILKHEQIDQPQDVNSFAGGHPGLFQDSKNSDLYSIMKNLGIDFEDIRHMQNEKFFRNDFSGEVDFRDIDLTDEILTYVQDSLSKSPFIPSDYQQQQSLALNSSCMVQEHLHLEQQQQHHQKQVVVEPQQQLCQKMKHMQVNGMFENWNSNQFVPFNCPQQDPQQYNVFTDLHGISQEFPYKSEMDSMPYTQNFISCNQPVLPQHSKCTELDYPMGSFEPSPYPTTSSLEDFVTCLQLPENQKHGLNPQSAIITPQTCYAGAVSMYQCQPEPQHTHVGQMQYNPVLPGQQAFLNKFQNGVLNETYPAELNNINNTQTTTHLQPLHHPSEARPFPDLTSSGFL
DAX1 inh-2: inhibits human nuclear receptor DAX1; P51843; HEK293 Gal4-DAX1 luciferase reporter, luminescence; inhibition, % at 6.75 µM; 340,000 tested, 0.99% active; AID 504766;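 active = inhibition above the mean over all tested compounds plus 3 SD, cut at about 4.2% in these data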;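 also: 0% = DAX1-transfected cells with DMSO and 100% = empty-vector control cells with DMSO; inhibition shows as a rise in luminescence from relieved DAX1 repression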
hgDAF-12 ag: activates the H. glycines DAF-12 receptor ligand-binding domain; AID 687014; activation, % at 6.8 µM; HEK293 GAL4-hgDAF12 UAS-luciferase reporter, agonist luminescence; normalized to butyrate control; 370,000 tested, 1.8% active;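 active = activation above a cutoff set at the mean of all screened compounds plus 3 SD, cut at about 10% in these data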;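 also: 0% = DMSO wells and 100% = sodium butyrate wells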
ssDAF12 agonist: S. stercoralis DAF-12 activation, primary screen; activation, % at 6.8 µM; HEK293 ssDAF-12/GRIP1 lit1-tk-luc reporter, luminescence; % of 3 µM dafachronic acid response; 370,000 tested, 1% active; AID 652126;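 active = activation above the mean over all tested compounds plus 3 SD, cut at about 0.9% in these data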;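 also: 0% = DMSO-only wells and 100% = 3 µM delta7-dafachronic acid wells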
DAX1 inh confirm: NR0B1 (human) inhibition, confirmation. inhibition, % at 6.8 µM. 2,400 tested, 87% active. HEK293T StAR-promoter luciferase reporter, SF-1/DAX-1 repression. shares compounds with DAX1 inh-1;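 active = inhibition above the average of every tested compound plus 3 SD, cut at about 3.8% in these data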;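 also: 0% = DAX-1 cells with DMSO and 100% = no DAX-1 control cells with DMSO; active compounds raise luminescence by relieving repression of the StAR reporter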
SF1 mutant ctr: nonselective inhibitor or artifact in SF-1 mutant DAX1 counter-screen; shares compounds with DAX1 inh-1; HEK293 StAR-luciferase, SF-1 AF2 mutant, luminescence; inhibition, % at 6.8 µM; 2,400 tested, 78% active;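 active = inhibition above the mean of all tested compounds plus 3 SD, cut at about 3% in these data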;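 also: 0% = DAX-1 transfected cells with DMSO and 100% = cells without DAX-1 with DMSO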
An asterisk follows results filed as active; · = not tested or not shown.

SMILES	hcDAF12 agonist	DAX1 inh-1	AHR activator	DAX1 inh-2	hgDAF-12 ag	ssDAF12 agonist	DAX1 inh confirm	SF1 mutant ctr
CC(C)N(C(=O)[C@H]1C[C@H](CC(=O)NCCN2CCOCC2)C(=O)N2CCc3c([nH]c4ccc(Cl)cc34)[C@]12C)C(C)C	-1	5.5*	·	-1	-2	-2	0	0
COc1ccc2c(c1)CCCC21NC(=O)N(CC(=O)N2CC(C)OC(C)C2)C1=O (centres undefined)	2	0	1	0	-2	-1	·	·
Cc1cc(S(=O)(=O)Nc2cccnc2)c(Cl)cc1Cl	-2	0	0	0	0	-1	·	·
Cc1scc(C(=O)N/N=C/c2ccc([N+](=O)[O-])o2)c1C	-8	-11	-10	-3	-14	-3	·	·
O=C(Nc1ccnn1C1CCN(C(=O)c2ccccc2C(F)(F)F)CC1)C1CC1	1	-1	4	1	0	-1	·	·
CC1CCN(c2nc3ccc(C(=O)NCCCN4CCCCC4)cc3s2)CC1	3	5.9*	-11	0	11*	0	12*	7.2*
Cc1cccc(NC(=O)c2ccc3c(Cl)c4c(nc3c2)CCCC4)n1	-1	2	-1	2	4	-1	·	·
O=C(NC(=S)Nc1ccc(-c2ccc(CO)o2)cc1)c1cccs1	·	·	25	·	·	·	·	·
O=C(Nc1ccc2c(c1)OCCO2)C(c1ccncc1)n1c(=O)c(-c2ccco2)nc2ccccc21 (centres undefined)	-1	-1	·	·	3	-1	·	·
COc1cc(C(=O)N/N=C(\C)c2ccccn2)cc(OC)c1OC	1	8.3*	63*	-2	-5	0	-1	0
N#Cc1c(NC(=O)c2ccco2)sc2c1CCC2	3	9.4*	4	0	11*	-1	9.1*	3.7*
COc1ccc(-c2csc(N3C(=N)SCC3=O)n2)cc1	6.4*	6.9*	10	2	13*	0	16*	7.4*
COc1ccc2c3n([n+]([O-])c2c1)CCN=C3c1ccc(Cl)cc1	4	1	26	1	6	0	·	·
CN(C)S(=O)(=O)c1cccc(C(=O)Nc2ccccc2)c1	1	0	2	0	1	-2	·	·
CN1OC[C@@H]2CN[C@H](c3ccc(-c4ccc(C#N)cc4)cc3)C[C@@H]21	3	5.4*	·	3	12*	1	14*	8.1*
COc1cc(SC)ccc1C(=O)NNC(=O)c1cc(C)oc1C	4	12*	10	-1	13*	0	6.9*	5.0*
O=C(Nc1ccc2c(c1)OCO2)c1cc(C2CC2)on1	4	7.0*	26	3	9	0	13*	7.8*
O=C(NNC(=O)c1cc2ccccc2o1)c1ccc(F)cc1	2	3	·	1	0	0	·	·
CCn1c(COc2cc(C)cc(C)c2)nnc1SCC(=O)N1CCN(c2ccccc2)CC1	0	0	-2	1	-2	-1	·	·
O=C(/C=C/c1ccco1)Nc1ccc2c(c1)OCO2	2	6.1*	72*	2	12*	0	11*	6.0*
CCCCNC(=O)C[C@@H]1C[C@@]2(C(=O)OCC)CCCC=C2N(CCc2ccc(OC)c(OC)c2)C1=O	-1	5.2*	·	·	-2	-2	1	-1
Cc1ccc(S(=O)(=O)N(Cc2ccccc2F)C(=O)N2CCN(C)CC2)cc1	0	5.0*	-2	1	1	-1	2	1
COc1ccc(NS(=O)(=O)c2cccc(C(=O)NCC3(N4CCCCC4)CCCCC3)c2)cc1	1	7.8*	2	1	4	-1	10*	5.4*
COCCn1c(/C=C/c2ccccc2)nc2ccccc21	3	9.8*	6	1	11*	0	9.7*	3.5*
CCOC(=O)C(Cc1ccccc1)NC(=O)CCc1c(C)nc2nc(C)nn2c1C (centres undefined)	1	-1	1	0	-1	-1	·	·
SMILES	hcDAF12 agonist	DAX1 inh-1	AHR activator	DAX1 inh-2	hgDAF-12 ag	ssDAF12 agonist	DAX1 inh confirm	SF1 mutant ctr
CCOC(=O)c1nn(-c2ccc3c(c2)OCCO3)cc1O	3	8.0*	6	0	13*	-1	9.7*	5.7*
COc1ccc2cc(/C=C/C(=O)c3ccco3)c(Cl)nc2c1	·	·	9	·	·	·	·	·
CCN(CC)S(=O)(=O)c1ccc(-c2nnc(SCC(N)=O)n2CC)cc1	2	0	4	1	1	-1	·	·
Cc1cc(=O)oc2cc(OCC(O)CN3CCN(c4ccccc4)CC3)ccc12 (centres undefined)	-2	-1	-6	-1	-1	-1	·	·
O=C(Nc1ccc(Br)cc1Cl)c1ccc2c(=O)n3c(nc2c1)CCC3	0	5.1*	11	1	10	-1	5.2*	2.9*
O=C(NC(=O)c1ccccc1)Nc1ccc(Cl)cn1	4	7.9*	14	1	9	0	14*	7.3*
COCCN1CCC(CO)C1 (centres undefined)	-1	0	·	0	-2	-1	·	·
COc1ccc(N2COC3c4cccc5cccc(c45)C32)cc1 (centres undefined)	0	-1	30	0	-4	-1	·	·
COc1cc2c(c(OC)c1OC)-c1ccc(OC)c(=O)cc1[C@@H](NC(C)=O)CC2	1	6.5*	3	1	-6	-1	23*	-4
O=C(O)Cc1c(C(=O)O)nnn1-c1cccc(C(F)(F)F)c1	0	-1	0	3	-3	-1	·	·
CCOCC(=O)NC1CCc2cc(OC(=O)COCC)c(OC)c(OC)c2-c2ccc(SC)c(=O)cc21 (centres undefined)	1	4.5*	·	1	-4	-1	17*	-6
Cc1cccnc1CN1CCN(C(=O)CCc2nnc(CCc3ccccc3)o2)CC1	0	1	1	0	5	-1	·	·
COc1cc(C(=O)OCC(=O)N2c3ccccc3NC(=O)C2(C)C)ccc1OCC(C)C	-2	-3	8	-3	-3	-1	·	·
CCN1CCN(c2ccc(S(=O)(=O)N3CCCCC3)cc2NC(=O)/C=C/c2ccc(Cl)cc2)CC1	-1	4.8*	·	0	0	-1	1	0
O=C(NNC(=S)Nc1ccccc1Cl)c1ccccc1Br	4	15*	·	1	11*	0	12*	6.1*
COc1ccc(C2SCCN2S(=O)(=O)c2ccccc2)cc1 (centres undefined)	-2	0	4	1	-2	-2	·	·
COc1ccc(/C=N/Nc2ncc(C(F)(F)F)cc2Cl)cc1OC	-3	0	2	1	0	-2	·	·

Assay outcomes (PubChem)
